This is a sample that favours compounds with a hit; in the whole collection about 7.4% have one here.
Rab9 promoter act – qHTS Assay for Rab9 Promoter Activators | Huh7 Rab9 promoter-luciferase reporter, luminescence, 24 h | Potency, µM (titrated, usually from 9.22 µM), inactives show at the highest dose activation, negative = inhibition, actives largely listed as activators | 320,000 compounds, 2.8% hits | AID 485297, 2010; also: % of control where 0% means no effect; nearly all actives have a fitted effect of over 60% in size
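Promoter activation is measured as luciferase luminescence in Huh7 cells stably transfected with a Rab9 promoter–luciferase construct, following 24 h compound exposure at 37 °C and 10 min reagent incubation at ambient temperature.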
NPC1 prom act – qHTS Assay for NPC1 Promoter Activators; Huh7 NPC1 promoter luciferase reporter, 24 h; 320,000 compounds, 2.4% hits; AID 485313, 2010; Potency, µM (titrated, usually from 9.22 µM), for the others: at the highest dose activation, hits mostly activators; also: % of control where 0% means no effect; nearly all actives have a fitted effect of over 60% in size
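Luminescence read-out of NPC1 promoter-driven luciferase in stably transfected Huh7 cells; compounds delivered in DMSO and left 24 h at 37C, 5% CO2, qHTS titration format.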
KinaseGlo FLuc – Counterscreen for Luciferase (Kinase-Glo TM) Inhibition; AID 1379, 2008; 200,000 compounds, 0.28% hits; Potency, µM (doses to about 38.3 µM), for inactives: top-dose activity change, negative = inhibition, hits mostly inhibitors; Kinase-Glo luciferase, ATP luminescence, 8 min; Luciferin 4-monooxygenase (Photuris pensylvanica), Q27757; also: % is scaled to controls: 0 for no effect and ±100 for the full control effect; nearly all actives have a fitted effect of over 60% in size
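Substrate mix (final 50 mM imidazole pH 7.2, 50 mM KCl, 7 mM MgCl2, 10 uM ATP, 0.01% Tween 20, 0.05% BSA) plus pin-tool compound, then Kinase-Glo detection mix; 8 min ambient, luminescence read.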
SMN2 splice up – qHTS Assay for Enhancers of SMN2 Splice Variant Expression; HEK293 SMN2-luciferase splicing reporter, luminescence, 30-36 h; Potency, µM (top dose mostly 46.1 µM), without a hit: at the top dose activity change, positive = activation, usual class: activators; 210,000 compounds, 2.8% hits; AID 1458, 2008; also: % of control where 0% means no effect; nearly all actives have a fitted effect of over 55% in size
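HEK293 cells carry an SMN2 minigene-luciferase reporter in which exon 7 inclusion puts luciferase in frame. Cells were seeded at 2000 cells/well, attached for 10-12 hours, then exposed to compounds for 30-36 hours at 37C before ONE-Glo luminescence.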
FLuc counter – qHTS profiling assay for firefly luciferase inhibitor/activator using purifed enzyme and Km concentrations of substrates (counterscreen for miR-21 project). purified FLuc, Km substrates, luminescence inhibition. Potency, µM (series often up to 57.5 µM), for inactives: at the highest dose activity change, negative = inhibition, usual class: inhibitors. Luciferin 4-monooxygenase (Photinus pyralis), P08659. AID 588342, 2011. 360,000 compounds, 6.9% hits;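 also: plate controls were vehicle for no effect and reference inhibitor for full effect; nearly all actives have a fitted effect of over 55% in size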
Target sequence (P08659 whole entry, looked up): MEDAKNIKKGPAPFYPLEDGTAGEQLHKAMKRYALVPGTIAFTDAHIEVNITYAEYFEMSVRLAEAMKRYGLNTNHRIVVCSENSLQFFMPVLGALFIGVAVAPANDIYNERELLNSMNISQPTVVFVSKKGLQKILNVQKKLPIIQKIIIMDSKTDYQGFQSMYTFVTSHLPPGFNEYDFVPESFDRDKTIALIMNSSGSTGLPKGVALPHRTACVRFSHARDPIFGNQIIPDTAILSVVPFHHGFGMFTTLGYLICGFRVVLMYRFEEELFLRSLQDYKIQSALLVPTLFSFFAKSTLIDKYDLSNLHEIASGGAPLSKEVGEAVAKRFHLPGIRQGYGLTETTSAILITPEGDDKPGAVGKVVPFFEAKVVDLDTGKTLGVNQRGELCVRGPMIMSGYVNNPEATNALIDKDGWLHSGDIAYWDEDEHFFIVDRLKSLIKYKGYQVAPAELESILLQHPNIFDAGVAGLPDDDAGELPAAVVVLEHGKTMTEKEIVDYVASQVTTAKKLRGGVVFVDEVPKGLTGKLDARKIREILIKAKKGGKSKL
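Biochemical qHTS of compounds, final roughly 60 µM downward over six points, against 10 nM purified firefly luciferase using Km concentrations of substrates (10 uM D-luciferin, 10 uM ATP) in Tris acetate pH 7.5 buffer; luminescence output.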
ELG1 genotox – qHTS screen for small molecules that induce genotoxicity in human embryonic kidney (HEK293T) cells expressing luciferase-tagged ELG1 | 330,000 compounds, 1.3% hits | HEK293T ELG1-luciferase reporter, luminescence, 16 h | AID 504466, 2011 | Potency, µM (top dose mostly 46 µM), for the others: top-dose activity change, positive = activation, usual class: activators; also: % of control where 0% means no effect; nearly all actives have a fitted effect of over 60% in size
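HEK293T cells expressing luciferase-tagged ELG1 were treated with compound or DMSO for 16 hr at 37°C. Luciferase activity was then read after 30 min with ONE-Glo at room temperature; rising signal flags genetic stress.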
Starred values were filed as active, the others as inactive; [ ] = dose if it differs, or a comment. Calls follow the shape of the dose curve; as a rule, active = well fitted curve in the direction sought with a large enough effect; inconclusive = small, poorly fitted or top-dose-only effect, or another doubt; inactive = no such curve, though single readings can be large; an effect the other way counts as inactive or inconclusive. Potency is read from the fitted curve at half-maximal effect.

For Cc1[nH]n(C(N)=S)c(=O)c1N=Nc1ccc(S(=O)(=O)N2CCCC2)cc1 the results were Rab9 promoter act 13%, NPC1 prom act -2%, KinaseGlo FLuc 0%, SMN2 splice up 10%, FLuc counter 19µM* and ELG1 genotox 1%.
Screening COc1ccccc1NC(=O)Nc1cc(F)ccc1F returned Rab9 promoter act 2%, NPC1 prom act 11%, KinaseGlo FLuc 0%, SMN2 splice up 6%, FLuc counter 24µM* and ELG1 genotox 3%.
`COc1cccc(NC(=O)c2nnn(Cc3ccc(OC)c(Br)c3)c2N)c1` gave SMN2 splice up 22% and FLuc counter -11%.
O=C(Cc1ccccn1)c1ccc(Cl)cc1 was read as Rab9 promoter act 2.8µM*, NPC1 prom act inconclusive, FLuc counter 12µM* and ELG1 genotox inconclusive.
Screening CCc1ccc2oc(C(=O)NC3CCS(=O)(=O)C3)cc(=O)c2c1 (stereo not drawn) returned Rab9 promoter act 0%, NPC1 prom act -4%, FLuc counter -3% and ELG1 genotox 2%.
For O=C(N/N=C/c1cccc(O)c1)c1cc(-c2ccc3c(c2)OCO3)n[nH]1 the results were Rab9 promoter act 1%, NPC1 prom act -2%, KinaseGlo FLuc -3%, SMN2 splice up 8%, FLuc counter 5.4µM* and ELG1 genotox -2%.
Screening CCCCNC(=O)N(C)c1nc2ccccc2s1 returned Rab9 promoter act 1.8µM*, NPC1 prom act inconclusive, KinaseGlo FLuc -6%, FLuc counter 13µM* and ELG1 genotox inconclusive.
`Oc1ccccc1OCc1nc2ccccc2s1` gave Rab9 promoter act 29%, NPC1 prom act 13%, KinaseGlo FLuc -15%, SMN2 splice up 32µM*, FLuc counter 5.4µM* and ELG1 genotox 8.2µM*.
`CCN(C(=O)CSc1nnc(-c2ccc(OC)cc2)n1C(C)C)C1CCS(=O)(=O)C1` (stereo not drawn) gave ELG1 genotox -1%.
Screening Cc1nnc2n(c1=O)N=C(c1ccc(Cl)cc1)CS2 returned Rab9 promoter act 0.5µM*, NPC1 prom act 1µM*, KinaseGlo FLuc 4%, SMN2 splice up 2µM*, FLuc counter 2% and ELG1 genotox 29%.
O=C(O)c1cc(S(=O)(=O)Nc2ccc3c(c2)OCCO3)c(Cl)cc1Cl was read as Rab9 promoter act 4%, NPC1 prom act 2%, KinaseGlo FLuc -3%, SMN2 splice up -12%, FLuc counter inconclusive and ELG1 genotox 9.2µM*.
`CS(=O)(=O)c1ccc2nc(NC(=O)c3ccc(Cl)cc3)sc2c1` gave Rab9 promoter act 24%, NPC1 prom act 3%, FLuc counter inconclusive and ELG1 genotox 0%.
Screening COc1ccc(/C=N/NC(=O)c2ccccc2NC(=O)c2ccco2)c(OC)c1 returned Rab9 promoter act 1%, NPC1 prom act 5%, FLuc counter 5.4µM* and ELG1 genotox 2%.
Cc1cccc2cc(CN(CCCO)C(=O)Nc3ccc(Cl)cc3)c(=O)[nH]c12 was read as Rab9 promoter act 3%, NPC1 prom act -3%, KinaseGlo FLuc 2%, SMN2 splice up -11%, FLuc counter inconclusive and ELG1 genotox 2%.
Screening O=C(Nc1ccc(C(=O)N2CCCCC2)cc1)C1=CSCCO1 returned Rab9 promoter act inconclusive, NPC1 prom act 2.8µM*, FLuc counter 12µM* and ELG1 genotox inconclusive.
`CC1(C)O[C@H]2C[C@@H]3[C@H]4CCC5=CC(=O)C=C[C@]5(C)[C@@]4(F)[C@@H](O)C[C@]3(C)[C@]2(C(=O)CO)O1` gave KinaseGlo FLuc 4%[39.9 µM].
For COc1ccc(Cl)cc1NC(=O)Nc1cc(C)on1 the results were Rab9 promoter act 0.5µM*, NPC1 prom act 1.4µM*, FLuc counter 6µM* and ELG1 genotox 1.3µM*.
`C#Cc1ccc(C(=O)Nc2ccc(N3CCC(C)CC3)c(C(N)=O)c2)cc1` gave Rab9 promoter act -7%, NPC1 prom act -2%, KinaseGlo FLuc -3%, SMN2 splice up -5%, FLuc counter 2% and ELG1 genotox -4%.
Screening COC(=O)c1cccc(C(=O)Nc2cnc3ccccc3c2)n1 returned Rab9 promoter act inconclusive, NPC1 prom act 4µM*, KinaseGlo FLuc -3%, SMN2 splice up -5%, FLuc counter 24µM* and ELG1 genotox 10%.
`Cc1ccc2c(c1)C(=O)c1ccccc1CS2=O` (stereo not drawn) gave Rab9 promoter act 2%, NPC1 prom act -1%, KinaseGlo FLuc -1%, SMN2 splice up -45%, FLuc counter -6% and ELG1 genotox 5%.
O=C(Nc1ccc(OC(=O)c2cccs2)cc1)c1ccco1 was read as Rab9 promoter act 10%, NPC1 prom act 0%, KinaseGlo FLuc inconclusive, SMN2 splice up 19%, FLuc counter 2.7µM* and ELG1 genotox inconclusive.
`C=CCNC(=O)/C(C#N)=C/c1ccccc1Cl` gave Rab9 promoter act 1%, NPC1 prom act -1%, KinaseGlo FLuc 0%, SMN2 splice up -1%, FLuc counter inconclusive and ELG1 genotox 8%.
For COc1ccc(-c2noc(CN(C)C3CCOCC3)n2)cc1 the results were Rab9 promoter act 2%, NPC1 prom act 1%, KinaseGlo FLuc 2%, FLuc counter 1% and ELG1 genotox 9%.
For COc1ccccc1C(=O)NNC(=O)c1ccccc1F the results were Rab9 promoter act 29%, NPC1 prom act inconclusive, KinaseGlo FLuc -21%, SMN2 splice up 25µM*, FLuc counter 15µM* and ELG1 genotox inconclusive.
Screening COc1ccccc1NC(=O)c1ccccc1NS(C)(=O)=O returned Rab9 promoter act -6%[1.84 µM], NPC1 prom act -1%, KinaseGlo FLuc -1%, SMN2 splice up -6%, FLuc counter 1% and ELG1 genotox -6%.
For O=C(O)C1C2CCC(O2)C1C(=O)Nc1cccc(Cl)c1 (stereo not drawn) the results were Rab9 promoter act 1%, NPC1 prom act -7%, FLuc counter -1% and ELG1 genotox 8%.
Cc1ccc(NC(=O)/C=C/c2ccc3c(c2)OCO3)cc1S(=O)(=O)N1CCOCC1 was read as Rab9 promoter act -17%, NPC1 prom act -3%, KinaseGlo FLuc 3%, SMN2 splice up -51%, FLuc counter 11µM* and ELG1 genotox -11%.
`O=C(NC(=S)Nc1cc([N+](=O)[O-])ccc1O)c1cccnc1` gave Rab9 promoter act inconclusive, NPC1 prom act 19%, KinaseGlo FLuc 1%, SMN2 splice up -6%, FLuc counter 17µM* and ELG1 genotox 8%.

High-throughput results deposited in PubChem BioAssay by National Center for Advancing Translational Sciences (NCATS).
